Bioassay records: PubChem, Sanford-Burnham Center for Chemical Genomics
A selection: hits, their analogues and other compounds. The true share with any hit is near 31%.
CYP2C19 inh: blockers of cytochrome P450 2C19 activity – biochemical, luminescence, ADME assay, primary screen; P33261; hit rate 21% among 96,000; inhibition, % at 5 µM; CYP2C19 Supersomes, luciferin-H EGE luminescence, 30 min;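 active means CYP2C19 inhibition above a set limit at 5 µM in the primary screen, cut at about 50% in these data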;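 further: plate controls were negative control wells for no effect and 2.5 mM tranylcypromine positive control for full effect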
CYP2C19 activ: human CYP2C19 activators, primary screen, biochemical, luminescence. recombinant CYP2C19, luciferin-H EGE luminescence; active compounds read high; 0 = fully inhibited enzyme, 1 = untreated enzyme. AID 1025, 2008. Cytochrome P450 2C19 (Homo sapiens), P33261. activation factor at 5 µM. 96,000 tested, under 10 active;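 active means activation factor of at least 2 at 5 µM in the primary screen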;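 further: 0 = wells with 2.5 mM tranylcypromine and 1 = vehicle-only wells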
CYP2C9 inh: blockers of cytochrome P450 2C9 activity – biochemical, luminescence, ADME assay, primary screen; hit rate 20% among 96,000; inhibition, % at 5 µM; CYP2C9 Supersomes, luciferin-H conversion; P11712; AID 777, 2007;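 active means blocking of liver enzyme CYP2C9 beyond about 50% at 5 µM, limit read from the data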
PLAP activator: PLAP enzyme activators, biochemical, luminescence, HTS; Alkaline phosphatase, placental type (Homo sapiens), P05187; activation fold at 20 µM; hit rate 1.2% among 96,000; purified PLAP enzyme, luminescent substrate read-out; active compounds read high; AID 696, 2007; in the data active means activation fold above about 2
Target sequence (P05187 whole entry, looked up): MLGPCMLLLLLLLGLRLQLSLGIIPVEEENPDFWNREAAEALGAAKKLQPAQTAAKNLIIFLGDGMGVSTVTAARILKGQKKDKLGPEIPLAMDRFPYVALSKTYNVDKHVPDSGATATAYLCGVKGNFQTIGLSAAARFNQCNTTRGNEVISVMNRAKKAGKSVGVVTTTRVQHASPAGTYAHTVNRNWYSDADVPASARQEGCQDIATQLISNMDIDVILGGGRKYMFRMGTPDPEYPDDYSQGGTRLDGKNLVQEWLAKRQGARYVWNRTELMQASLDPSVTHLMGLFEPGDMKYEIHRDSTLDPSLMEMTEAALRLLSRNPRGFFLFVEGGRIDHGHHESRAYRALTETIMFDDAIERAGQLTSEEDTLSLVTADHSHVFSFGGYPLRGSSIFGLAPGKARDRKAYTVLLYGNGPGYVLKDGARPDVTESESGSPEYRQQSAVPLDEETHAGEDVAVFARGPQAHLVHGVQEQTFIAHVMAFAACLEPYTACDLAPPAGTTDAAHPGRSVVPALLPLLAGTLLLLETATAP
CYP2C9 activ: human CYP2C9 activators, primary screen, biochemical, luminescence; Cytochrome P450 2C9 (Homo sapiens), P11712; recombinant CYP2C9, luciferin-H conversion; active compounds read high; factor 1 = untreated enzyme, 0 = blocked; activation factor at 5 µM; AID 1024, 2008; hit rate 1.4% among 96,000;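 active means activation factor of 2 or more for CYP2C9 at a 5 µM dose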;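 further: 0 = sulfaphenazole-blocked wells and 1 = vehicle-only wells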
Numbers without * were called inactive.

SMILES	CYP2C19 inh	CYP2C19 activ	CYP2C9 inh	PLAP activator	CYP2C9 activ
CC1(C)C2CCC1(CS(=O)(=O)N1CCOCC1)C(=O)C2 (stereo not drawn)	0.4	1	-35.9	0.9	1.4
CCOc1ccccc1C1C(C(=O)Nc2ccccc2OC)=C(C)Nc2nnnn21 (stereo not drawn)	88.2*	0.1	51.8*	0.9	0.5
CC1Oc2ccccc2N(CC(=O)N2CCCc3ccccc32)C1=O (stereo not drawn)	44.2	0.6	32.7	1.1	0.7
COC(=O)COc1cccc2c(=O)n(CC(=O)N3CCCc4ccccc43)ccc12	5.7	0.9	8.1	1.4	0.9
COc1ccc(-c2csc(Cc3nnc(N4CCOCC4)n3-c3ccccc3)n2)cc1	-17.6	1.2	12.2	1.6	0.9
COC(=O)c1ccc(C2C(C(C)=O)=C(C)Nc3ncnn32)cc1 (stereo not drawn)	96.5*	0	25.9	1.1	0.7
NC(=O)CSc1oc(-c2ccc(F)cc2)nc1S(=O)(=O)c1ccccc1	85.2*	0.1	38.2	0.8	0.6
Cn1c(SCc2ccccn2)nnc1-c1ccncc1	94.3*	0.1	35.6	1	0.6
CCC(=O)N1CCN(c2ccc(Cl)cc2NC(=O)Cc2ccccc2)CC1	83.0*	0.2	79.3*	1.4	0.2
COc1ccc2[nH]c(=O)c(CN(Cc3ccco3)C(c3nnnn3Cc3ccccc3)C(C)C)cc2c1 (stereo not drawn)	43.6	0.6	70.4*	1.6	0.3
COc1ccc(OC)c(S(=O)(=O)n2nnc3ccccc32)c1	59.4*	0.4	-76.8	0.9	1.8
COc1ccc(/C(O)=C2/C(=O)C(=O)N(c3ncccn3)C2c2ccc(OC)c(OC)c2)cc1 (stereo not drawn)	-17.2	1.2	-24.8	1.3	1.2
Cc1ccccc1NC(=O)c1cccc(OCc2c(C)noc2C)c1	24.4	0.8	20.4	0.8	0.8
COc1cc(C(=O)N2CCN(C(=O)c3ccccc3)CC2)cc(OC)c1OC	-17.1	1.2	-23.4	1.2	1.2
Cc1ccccc1S(=O)(=O)c1c(C)cc(C)n(CC(C)C)c1=O	82.1*	0.2	81.4*	1	0.2
CCOC(=O)c1c(C)oc2ccc(OCC(=O)C(C)(C)C)cc12	65.4*	0.3	71.6*	1.1	0.3
CCCCOc1cccc(OCCCC)c1C(=O)Nc1cc(C)on1	34.3	0.7	15.4	0.8	0.8
CCn1c(COc2cccc3ccccc23)nnc1SCC(=O)OC1CCCCC1	87.8*	0.1	48.5	2.5*	0.5
CC(C)Cc1nc2n[nH]c(N)c2c2c1CCC2	-14.9	1.1	-13.8	1	1.1
CSc1ccccc1NC(=O)CN(c1cccc(C)c1)S(C)(=O)=O	50.6*	0.5	53.3*	1	0.5
CCNC(=O)O/N=C(\C)c1sc(-c2ccc(Cl)cc2)nc1C	40.6	0.6	24.2	0.9	0.8
COc1ccc(CCCc2nnc(SCC(=O)Nc3cc(C)ccc3C)o2)cc1	46.5	0.5	63.2*	0.9	0.4
Cn1c(CNC(=O)Cc2ccc3c(c2)OCO3)nnc1SCc1ccccc1	20.7	0.8	-16.0	1.2	1.2
CC(CN1CCCCC1)OC(=O)c1cc2ccccc2o1 (stereo not drawn)	-5.9	1.1	-10.0	1.1	1.1
CCN1C(=O)C(NC(C)=O)c2cc(Br)ccc21 (stereo not drawn)	-13.7	1.1	-16.5	1.3	1.2
SMILES	CYP2C19 inh	CYP2C19 activ	CYP2C9 inh	PLAP activator	CYP2C9 activ
Cc1nc2ccc3nc(NC(=O)C4COc5ccccc5O4)sc3c2s1 (stereo not drawn)	-4.8	1	67.7*	1.4	0.3
COc1ccc(C(=O)CSc2nc3ccccc3n2CC(=O)c2ccccc2)cc1	53.8*	0.5	75.6*	0.9	0.2
CNC(=O)CSc1nc2nc(C)cc(C)n2n1	16.0	0.8	8.4	1	0.9
Cc1ccc(C(=O)N/C(=C\c2cccs2)C(=O)NC2CCCCC2)cc1	7.2	0.9	-22.8	1.1	1.2
COc1ccc(NC(=O)CCSc2nnc(C)s2)cc1	-11.9	1.1	-26.9	1.2	1.3
O=C(NC1CCCCC1)Sc1ccc(Cl)cc1	19.8	0.8	41.8	1.1	0.6
CC1(C)N=C(SCC(=O)Nc2ccc(Cl)cc2)C(c2ccccc2)=N1	76.6*	0.2	68.0*	1.4	0.3
